# PRMT1 FP inh: PRMT1 (human) inhibition, primary screen; inhibition, % at 2.79 µM; 370,000 tested, 1.3% active; AID 652257; recombinant PRMT1, activity-based probe fluorescence polarization;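 active = inhibition above about 21% made by adding two undisclosed values, limit read from the data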
# LEDGF integ inh: blocks HIV-1 LEDGF/p75-dependent DNA integration | 370,000 tested, 0.64% active | AID 743269 | inhibition, % at 3.7 µM | TR-FRET IN-LEDGF/p75 DNA integration, Eu/Cy5;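 active = inhibition above the screen-wide mean plus 3 SD, cut at about 13% in these data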;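 note: signal is the Cy5 over europium emission ratio at 671 and 618 nm; 0% = plate median of compound wells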
# MBD2 DNA inh: inhibitors of human MBD2 binding to methylated oligonucleotide. TR-FRET. inhibition, % at 4.4 µM. Q9UBB5. 370,000 tested, 0.31% active; in the data active = inhibition above about 13%
# UHRF1 MBD2 ctr: blocks human UHRF1 binding to methylated DNA. Q96T88. UHRF1 binding to methylated oligo, TR-FRET. inhibition, % at 4.4 µM. 370,000 tested, 0.75% active. AID 687016; in the data active = inhibition above about 21%;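 note: UHRF1 SRA domain binding a hemimethylated CpG hairpin DNA probe; 0% = median of test compound wells and 100% = reference inhibitor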
# Target sequence (Q96T88 whole entry, looked up, the tested form may be a part): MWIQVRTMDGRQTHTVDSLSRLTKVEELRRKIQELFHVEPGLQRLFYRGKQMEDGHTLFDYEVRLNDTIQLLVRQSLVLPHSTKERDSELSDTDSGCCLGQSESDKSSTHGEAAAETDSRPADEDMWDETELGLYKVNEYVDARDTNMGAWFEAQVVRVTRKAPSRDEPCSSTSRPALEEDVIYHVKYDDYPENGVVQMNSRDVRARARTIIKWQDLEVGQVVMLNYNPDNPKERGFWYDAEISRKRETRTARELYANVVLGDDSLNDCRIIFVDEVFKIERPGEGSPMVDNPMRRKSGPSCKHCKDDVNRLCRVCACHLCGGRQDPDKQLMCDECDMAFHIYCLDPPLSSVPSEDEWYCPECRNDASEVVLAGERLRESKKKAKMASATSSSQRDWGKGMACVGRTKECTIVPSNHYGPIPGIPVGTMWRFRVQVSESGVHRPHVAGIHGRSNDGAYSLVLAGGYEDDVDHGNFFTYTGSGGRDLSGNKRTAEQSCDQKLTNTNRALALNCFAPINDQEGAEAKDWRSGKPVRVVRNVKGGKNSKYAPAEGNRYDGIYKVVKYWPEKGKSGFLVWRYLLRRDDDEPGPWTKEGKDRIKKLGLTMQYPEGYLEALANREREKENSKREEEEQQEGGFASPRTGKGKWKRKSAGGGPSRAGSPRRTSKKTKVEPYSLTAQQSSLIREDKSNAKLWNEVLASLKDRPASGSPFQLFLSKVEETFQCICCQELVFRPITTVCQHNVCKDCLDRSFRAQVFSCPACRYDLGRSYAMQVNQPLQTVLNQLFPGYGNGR
# An asterisk follows results filed as active. Hits are enriched below; roughly 2.5% of the tested compounds scored in any of these assays.
SMILES,PRMT1 FP inh,LEDGF integ inh,MBD2 DNA inh,UHRF1 MBD2 ctr
O=C(O)c1ccc2nc(-c3ccccc3)c(-c3ccccc3)nc2c1,0,6,0,0
CC(=O)Nc1cccc(OCCCOc2cccc([N+](=O)[O-])c2)c1,0,4,-5,-9
O=C(OCn1nnc2ccccc2c1=O)c1ccc(F)c(S(=O)(=O)N2CCOCC2)c1,-2,2,2,73*
Oc1ccc(/C=N/Nc2cc(N3CCCC3)nc(N3CCCC3)n2)cc1O,5,33*,2,4
CCOC(=O)c1c(S(=O)(=O)N2CCCC2)c(C)n(C)c1C,22*,-1,-2,1
COc1ccc(Cl)cc1NC(=O)CSc1nnc(Cc2ccc(C)cc2)c(=O)[nH]1,24*,-3,6,-5
Oc1ccccc1C(=S)N1CCCC1,9,1,-5,-1
O=C(CCNS(=O)(=O)c1ccc(OC(F)(F)F)cc1)N1CCN(C/C=C/c2ccccc2)CC1,0,-1,-1,-1
COc1ccc(CNC(=O)c2sc(=O)n(Cc3cc(C(C)=O)ccc3OC)c2C)cc1,8,7,6,22*
COc1ccccc1NC(=S)NNC(=O)c1ccncc1,-2,-2,9,23*
O=C(COc1ccc(OCc2ccccc2)cc1)NN=C1CCCC1,1,5,13,34*
COCCNC(=O)C1(C)CCCN(C(=O)c2cccc(C#N)c2)C1 (stereo not given),-1,-4,0,1
CC(C)c1nnc(NC(=O)c2cccc(NC(=O)C(F)(F)F)c2)s1,22*,-6,0,0
COc1c(O)c(O)c2oc(-c3ccccc3)cc(=O)c2c1OC,12,-8,3,-2
CC(=O)NC(CC(=O)NCc1ccncc1)c1ccccc1 (stereo not given),3,-6,-1,3
CC1CCCCC1NC(=O)COC(=O)c1c2c(nc3ccccc13)/C(=C\c1ccco1)CC2 (stereo not given),14,27*,7,20
C=CC#CC[N+]1(CC#Cc2ccccc2)CCOCC1,-7,-5,20*,18
S=c1[nH]nc(Cc2cccs2)n1-c1ccccc1,2,2,-4,-4
Cc1cc(CNC(=O)C(C)n2cc([N+](=O)[O-])cn2)c2ccccc2n1 (stereo not given),5,-4,4,1
COC(=O)C1=C(C)N(C2CCCCC2)C(=O)/C1=C\c1cccs1,1,-1,-4,53*
Cc1ccccc1N(C(=O)c1snc(C(N)=O)c1N)C(C)C(=O)NC1CCCCC1 (stereo not given),-2,2,1,-1
O=C(CCc1ccc(O)c(O)c1)N/N=C/c1ccc2c(c1)OCO2,20,33*,9,21*
CCn1c(SCC(=O)Nc2sc3c(c2C(N)=O)CCC(C)C3)nnc1-c1ccco1 (stereo not given),22*,4,0,1
COc1ccc(CN(C)C(=O)c2cc(S(=O)(=O)NCc3ccccc3)ccc2C)c(OC)c1,-5,4,6,-1
CCOc1cc(C(=O)N(CC)CC(=O)Nc2ccc3c(c2)OCCO3)ccc1OC,-5,1,-4,3
SMILES,PRMT1 FP inh,LEDGF integ inh,MBD2 DNA inh,UHRF1 MBD2 ctr
O=C(c1ccc(F)cc1F)N1CCN(c2ccccn2)CC1,-3,-2,-4,1
COc1ccc(OC)c(/C=N\Nc2nccs2)c1,-2,-2,3,-5
COc1ccc2nc(N3C(=O)C(O)=C(C(=O)c4ccco4)C3c3ccccc3OC)sc2c1 (stereo not given),0,-3,0,-2
O=C(CCc1c[nH]c2ccccc12)N1CCN(c2ccc(O)cc2)CC1,22*,2,-3,-2
Cc1cccc2cc(C3CC(c4cccs4)=NN3S(C)(=O)=O)c(Cl)nc12 (stereo not given),-5,1,-2,0
Cc1c(COC(=O)NC(C)C)c(COC(=O)NC(C)C)c2n1CS(=O)(=O)C2,3,-5,4,26*
O=C(NN=C1CCN(Cc2ccccc2)CC1)C(O)c1ccccc1 (stereo not given),2,0,-2,49*
CN1CCN(c2nc(-c3ccc(C(C)(C)C)cc3)nc3ccccc23)CC1,0,1,9,22*
Cc1cc2c(cc1C)N(C(=O)CCl)CCN2C(=O)CCl,-2,1,-2,-2
Cc1cccc(C)c1NC(=O)CN(C1CCCCC1)S(C)(=O)=O,-3,0,0,28*
OC(CCCN1CCCCC1)(c1ccccc1)c1ccc(C(F)(F)F)cc1 (stereo not given),3,-3,3,2
COc1ccc(-c2sc3cc(OC)c(OC)cc3c2C#CCO)cc1,0,3,7,22*
Cc1ccc(CCNc2ccc3ccccc3c2)cn1,23*,-5,-1,2
O=C1Cc2ccccc2C(=O)N1c1ccc(F)cc1Cl,-1,11,13,37*
CCN(Cc1ccccc1)C(=O)CCS(=O)(=O)c1ccc2c(c1)n(C)c(=O)c(=O)n2C,-2,-1,-3,1
COC(=O)[C@]12C=CCN1[C@H](c1ccccc1)c1c(c3ccccc3n1S(=O)(=O)c1ccc(C)cc1)C2,4,0,-5,-1
O=C(CCN1CCC(c2ccccc2)C1)c1cccs1 (stereo not given),-2,0,4,1
O=c1cc(CN2CCOCC2)c2cc(Cl)c(O)cc2o1,6,2,12,40*
O=C(N/N=C/c1ccc(OC(F)F)cc1)c1ccc(CSc2nc3ccccc3[nH]2)cc1,-1,-1,13,25*
Cn1cccc1C(C(=O)NC1CCCCC1)N(C(=O)Cc1cccs1)C1CC1 (stereo not given),-2,-1,1,37*
Cc1cc2c(NC(=O)Nc3ccccc3)cccc2nn1,1,-1,-6,-6
CCOc1ccc(S(=O)(=O)Nc2cccc(C(=O)N(C)CC(=O)Nc3cccc(OC)c3)c2)cc1,0,-7,4,1
O=c1c2cc(C(F)(F)F)ccc2sn1-c1ccccc1,71*,-3,-2,-1
CC1(C)Oc2ccc(C(=O)NN)cc2NC1=O,-3,1,1,-2
COc1ccccc1NC(=S)NNC(=O)c1ccccc1,-2,-3,5,-1
SMILES,PRMT1 FP inh,LEDGF integ inh,MBD2 DNA inh,UHRF1 MBD2 ctr
NC(=O)c1sc2nc3c(cc2c1N)CCC3,0,-2,1,-4
N/C(=N\OC(=O)/C=C/c1ccccc1)c1ccccn1,-3,-3,3,24*
Cc1cccc(OCC(=O)NN2C(=O)C3C4C=CC(O4)C3C2=O)c1 (stereo not given),1,-4,-1,0
Cc1[nH]ccc(=O)c1OCc1ccccc1,2,1,2,0
O=C1CC(c2ccccc2)CC(=O)C1=CN1CCCC1 (stereo not given),0,-2,2,68*
Cc1ccccc1N(CC(=O)N1CCN(Cc2ccccc2)CC1)S(C)(=O)=O,2,0,7,21*
NS(=O)(=O)c1ccc(CCNC(=O)CN2CCN(S(=O)(=O)c3ccccc3F)CC2)cc1,-4,2,3,-1

# Source: PubChem
